# From PubChem BioAssay AID492967 (ICCB-Longwood Screening Facility, Harvard Medical School, 2010)
# Screen size: about 140,000 compounds; about 320 (0.23%) were called active. The sample holds actives, similar compounds and a random draw of the others, so the mix is not that of the screen. Values without a mark were called inactive. No stated cut-off is given here; in the data, active means z-score mostly below about -2.9 (no sharp cut-off); inactive means mostly above about -1.9.
# System: CapD gamma-glutamyltranspeptidase (Bacillus anthracis Ames Ancestor)
# Test: inhibition of CapD gamma-glutamyltranspeptidase – biochemical, fluorescence intensity, primary screen (AID 492967)
# Conditions: purified CapD enzyme, fluorescence intensity read-out; stronger effect = lower value
row,SMILES,z-score
1,CCO/C=C1\SC(=S)N(Cc2ccccc2)C1=O,-0.945
2,CCOc1ccc(/C=C2/SC(=S)N(CC(=O)O)C2=O)cc1,-0.21
3,CC(C)C(=O)Nc1c2c(nn1-c1ccccc1)CSC2,0.225
4,CC1(C)CC2(CCCN(CC#N)C2)CCS1 (stereo not drawn),0.425
5,CCC(C)c1ccc(N2C(=O)C=CC2=O)cc1 (stereo not drawn),-0.045
6,C=CCn1c(=S)sc2c(=O)[nH]c(C)nc21,-5.7 (active)
7,Cc1ccc(S(=O)(=O)c2cnc(SCC(=O)N3CCCc4ccccc43)[nH]c2=O)cc1,-0.55
8,CC1CCN(CC(=O)N2c3ccccc3C(C)(c3ccccc3)CC2(C)C)CC1 (stereo not drawn),0.18
9,CCOC(=O)C1=NN(C(=O)CCc2ccccc2)C(O)(c2ccc(Cl)cc2)C1 (stereo not drawn),-1.38
10,CCO/C=C1\C(=O)N(c2ccc(C)cc2C)C(=O)c2cc(OC)ccc21,0.06
11,Cc1ccc2cc3cc(C(=O)NCc4ccc(F)cc4)oc3nc2c1,50.4
12,CCN1C[C@]2(OC(=O)c3ccccc3NC(C)=O)CC[C@H](OC)[C@@]34C2C[C@@H]([C@@H]13)[C@@]1(O)C[C@H](OC)[C@H]2CC4[C@]1(O)[C@H]2OC (stereo partly drawn),7.48
13,O=c1cc(CO)oc(C(Nc2cccc(C(F)(F)F)c2)c2ccccn2)c1O (stereo not drawn),-6.66 (active)
14,CCn1c2ccccc2c2cc(CN3CCN(C(=O)c4ccccc4OC)CC3)ccc21,14
15,OC(CSCc1ccc(Cl)cc1)(c1ccccc1)c1ccccc1,-0.53
16,Nc1ccc(C(=O)Nc2nc3ccc(NC(=O)c4ccccc4)cc3s2)cc1,13.6
17,Fc1ccccc1-c1nc(N2CCC3(CC2)OCCO3)c2ccccc2n1,-0.275
18,CCOc1cccc2cc(C(=O)Nc3ccc(Oc4ccccc4)cc3)c(=O)oc12,1.48
19,O=C1C2C3c4ccccc4C(c4ccccc43)C2C(=O)N1c1ccccc1Cl (stereo not drawn),0.425
20,CCOc1ccc(C(=O)/C(C)=N/O)cc1,-1.18
21,Cc1ccc2cc(C)c(C)cc2c1,-0.345
22,N#CC(=C1C(=O)c2ccccc2C1=O)c1nc2ccccc2[nH]1,-4.36 (active)
23,N#C/C(=C\C=C\c1ccccc1)c1nc2ccccc2[nH]1,2.54
24,CC1(C)c2ccccc2N2CCC(=O)NC21/C=C/c1cccnc1 (stereo not drawn),0.115
25,CCOC(=O)C1=C(C)NC(C)=C(C(=O)OCC)C1c1cn(-c2ccccc2)nc1-c1ccc(F)cc1,3.54
26,COC(=O)c1c(NC(=O)c2c(-c3c(Cl)cccc3Cl)noc2C)sc2c1CCCC2,-0.55
27,CCCCCNC(=O)c1ccc2c(c1)[nH]c(=S)n1c3ccccc3nc21,-0.3
28,COc1ccc(OC)c(/C=N/NC(=O)c2cn(C)c3ccccc23)c1,14.4
